PubChem BioAssay (Tox21)
Several values for one entry are separate records, joined by “and”; a condition that tells them apart may be missing. Equal entries are not always repeated. Results filed as inconclusive are left out. Activity calls are given as the source filed them. The call rests on the fitted dose curve; in most records, active means well fitted curve in the direction sought with a large enough effect in the repeat runs; inconclusive means weak or mixed curves; inactive means no such curve, though single readings can be large; an effect the other way counts as inactive or inconclusive.

Experiments:
[1] = qHTS RealTime-Glo MT Cell Viability Assay in HepG2 cells - 40 hour (AID 1224870); further: nearly all actives have a fitted effect of over 50% in size
How it was run: (§1)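 HepG2 cells (600/well) mixed with RealTime-Glo MT reagent, settled 5 h at 37 C/5% CO2 before compound addition. Nonlytic NanoLuc luminescence from viable-cell prosubstrate reduction read repeatedly during 40 h treatment at 37 C.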

[2] = A CellTox Green Cytotoxicity Assay to monitor cytotoxicity in HEK293 cells - 40 hour (AID 1224871); further: nearly all actives have a fitted effect of over 45% in size
How it was run: (§2)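 Nonlytic real-time cytotoxicity: HEK293 + CellTox Green reagent plated, 5 h preincubation, pintool compound addition (23 nL in DMSO), 37 C for 40 h, fluorescence measured at successive time points.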

[3] = qHTS RealTime-Glo MT Cell Viability Assay in HEK293 cells - 16 hour (AID 1224872); further: top concentration of the series differs between compounds; nearly all actives have a fitted effect of over 50% in size
How it was run: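 HEK293 cells were seeded at 600 cells/well together with NanoLuc luciferase and cell-permeant prosubstrate, preincubated 5 h at 37 C/5% CO2, then given compound in DMSO by pintool. Luminescence from viable-cell prosubstrate reduction was read repeatedly over 40 h.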

[4] = qHTS RealTime-Glo MT Cell Viability Assay in HepG2 cells - 8 hour (AID 1224873); further: nearly all actives have a fitted effect of over 55% in size
How it was run: as §1

[5] = qHTS RealTime-Glo MT Cell Viability Assay in HEK293 cells - 40 hour (AID 1224874); settings: RealTime-Glo luminescence; max response: hits give low values; further: nearly all actives have a fitted effect of over 50% in size
How it was run: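 Cells were seeded together with NanoLuc luciferase and a prosubstrate that viable cells reduce to a luciferase substrate. After a 5 h incubation at 37 C/5% CO2, compounds were added and luminescence was measured repeatedly during 40 h of treatment.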

[6] = A CellTox Green Cytotoxicity Assay to monitor cytotoxicity in HEK293 cells - 24 hour (AID 1224875); further: series mostly up to about 77 µM; nearly all actives have a fitted effect of over 45% in size
How it was run: as §2

[7] = A CellTox Green Cytotoxicity Assay to monitor cytotoxicity in HepG2 cells - 16 hour (AID 1224876); further: nearly all actives have a fitted effect of over 45% in size
How it was run: (§3)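 Read-out is fluorescence of a cyanine dye excluded from live cells that stains DNA of dead HepG2 cells, with signal proportional to cytotoxicity. Plates were read at 0, 8, 16, 24, 32 and 40 h after compound addition.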

[8] = qHTS RealTime-Glo MT Cell Viability Assay in HepG2 cells - 32 hour (AID 1224877); further: nearly all actives have a fitted effect of over 55% in size
How it was run: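 HepG2 cells were seeded at 600 cells/well together with NanoLuc luciferase and a cell-permeant prosubstrate, preincubated 5 h at 37 C/5% CO2, then pin-dosed with compounds in DMSO. Nonlytic luminescence from viable cells was read at each time point.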

[9] = A CellTox Green Cytotoxicity Assay to monitor cytotoxicity in HepG2 cells - 24 hour (AID 1224878); further: nearly all actives have a fitted effect of over 45% in size
How it was run: as §3

[10] = A CellTox Green Cytotoxicity Assay to monitor cytotoxicity in HepG2 cells - 40 hour (AID 1224879); further: nearly all actives have a fitted effect of over 40% in size
How it was run: as §3
On the % scale 0 is the no-effect control and ±100 the full control effect.

CCCCCCCCCCCCN(CCCCCCCCCCCC)CCCCCCCCCCCC
inactive: Potency [1] | Potency [2] | Potency [3] | Potency [4] | max response [5] 0.0553% | Potency [6] | Potency [7] | Potency [8] | Potency [9] | Potency [10]

O=C1CCCN1C1CCCCC1
inactive: Potency [1] | Potency [2] | Potency [3] | Potency [4] | max response [5] 6.98% | Potency [6] | Potency [7] | Potency [8] | Potency [9] | Potency [10]

CN1CCN(c2cc3c(cc2F)c(=O)c(C(=O)O)cn3-c2ccc(F)cc2)CC1
inactive: Potency [1] | Potency [2] | Potency [3] | Potency [4] | max response [5] -0.934% | Potency [6] | Potency [7] | Potency [8] | Potency [9] | Potency [10]

NC(=O)COCCN1CCN(C(c2ccccc2)c2ccc(Cl)cc2)CC1 (stereo not drawn)
inactive: Potency [1] | Potency [2] | Potency [3] | Potency [4] | max response [5] 4.08% | Potency [6] | Potency [7] | Potency [8] | Potency [9] | Potency [10]

c1cnc(N2CCN(Cc3ccc4c(c3)OCO4)CC2)nc1
inactive: Potency [1] | Potency [2] | Potency [3] | Potency [4] | max response [5] -13% | Potency [6] | Potency [7] | Potency [8] | Potency [9] | Potency [10]

CCN1CCC[C@H]1CNC(=O)c1c(O)c(Cl)cc(Cl)c1OC
inactive: Potency [1] | Potency [2] | Potency [3] | Potency [4] | max response [5] -0.593% | Potency [6] | Potency [7] | Potency [8] | Potency [9] | Potency [10]

Cc1ccc(C#N)cc1
inactive: Potency [1] | Potency [2] | Potency [3] | Potency [4] | max response [5] 6.96% | Potency [6] | Potency [7] | Potency [8] | Potency [9] | Potency [10]

C=CCS(=O)(=O)O
inactive: Potency [1] | Potency [2] | Potency [3] | Potency [4] | max response [5] 0.443% | Potency [6] | Potency [7] | Potency [8] | Potency [9] | Potency [10]

c1ccc(CC2=NCCN2)cc1
inactive: Potency [1] | Potency [2] | Potency [3] | Potency [4] | max response [5] -5.85% | Potency [6] | Potency [7] | Potency [8] | Potency [9] | Potency [10]

COCCCOCCCOC
inactive: Potency [1] | Potency [2] | Potency [3] | Potency [4] | max response [5] 6.62% | Potency [6] | Potency [7] | Potency [8]

C=CCOCC(CC)(CO)COCC=C
inactive: Potency [1] | Potency [2] | Potency [3] | Potency [4] | max response [5] 5.04% | Potency [6] | Potency [7] | Potency [8] | Potency [9] | Potency [10]

NC(=O)c1ccc([N+](=O)[O-])cc1
inactive: Potency [1] | Potency [2] | Potency [3] | Potency [4] | max response [5] 2.32% | Potency [6] | Potency [7] | Potency [8] | Potency [9] | Potency [10]

C=C(C)C(=O)OCCCCCCCC(C)C
inactive: Potency [1] | Potency [2] | Potency [3] | Potency [4] | max response [5] -8.22% | Potency [6] | Potency [7] | Potency [8] | Potency [9] | Potency [10]

OCCOc1ccc(OCCO)cc1
inactive: Potency [1] | Potency [2] | Potency [3] | Potency [4] | max response [5] 19.3% | Potency [6] | Potency [7] | Potency [8] | Potency [9] | Potency [10]

N=c1nc(N2CCCCC2)cc(N)n1O
inactive: Potency [1] | Potency [2] | Potency [3] | Potency [4] | max response [5] -2.32% | Potency [6] | Potency [7] | Potency [8] | Potency [9] | Potency [10]

Cc1sccc1Br
inactive: Potency [1] | Potency [2] | Potency [3] | Potency [4] | max response [5] 6.36% | Potency [6] | Potency [7] | Potency [8] | Potency [9] | Potency [10]

CC(C)(O)C#CC(C)(C)O
inactive: Potency [1] | Potency [2] | Potency [3] | Potency [4] | max response [5] 4.69% | Potency [6] | Potency [7] | Potency [8] | Potency [9] | Potency [10]

CO[Si](CCCOCC1CO1)(OC)OC (stereo not drawn)
inactive: Potency [1] | Potency [2] | Potency [3] | Potency [4] | max response [5] 0.892% and 6.22% | Potency [6] | Potency [7] | Potency [8] | Potency [9] | Potency [10]

CCn1ccnc1CC1COc2ccccc2O1 (stereo not drawn)
inactive: Potency [1] | Potency [2] | Potency [3] | Potency [4] | max response [5] -26.6% | Potency [6] | Potency [7] | Potency [8] | Potency [9] | Potency [10]

NS(=O)(=O)c1cc2c(cc1Cl)NC(C1CC3C=CC1C3)NS2(=O)=O (stereo not drawn)
inactive: Potency [1] | Potency [2] | Potency [3] | Potency [4] | max response [5] 11.9% | Potency [6] | Potency [7] | Potency [8] | Potency [9] | Potency [10]

CCOC(=O)c1cccc(N)c1
inactive: Potency [1] | Potency [2] | Potency [3] | Potency [4] | max response [5] 3.26% | Potency [6] | Potency [7] | Potency [8] | Potency [9] | Potency [10]

COCCc1ccc(OCC(O)CNC(C)C)cc1 (stereo not drawn)
inactive: Potency [1] | Potency [2] | Potency [3] | Potency [4] | max response [5] 1.31% and -8.11% | Potency [6] | Potency [7] | Potency [8] | Potency [9] | Potency [10]
